# Compounds with a hit are over-represented: about 7.9% of the library has one in this group of screens.
# FMDV inh = antivirals against foot and mouth disease virus; 410,000 tested, 1.2% active; Potency, µM (doses to about 57.9 µM), usual class: inhibitors; FMDV antiviral cell-based qHTS; calls by dose curve; tested in HEK293T cells; also: read-out not given here; nearly all actives have a fitted effect of over 45% in size
# HCMV antiviral = inhibitors of human cytomegalovirus | HFF cells, HCMV-luciferase reporter, 72 h; hits give low values | activity change, negative = inhibition, % at 57.5 µM | 410,000 tested, 4.5% active | AID 1259415; in the data active = activity change below about -60%; inconclusive = no clear call, values can overlap the other calls; inactive = above about -39%
#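 Luciferase read-out from HCMV-luciferase-infected HFFs (MOI 1 PFU/cell) 72 h post infection at 37C; compounds added after 16 h cell attachment; activity normalized between buffer-only basal and Salinomycin (10uM) inhibitor controls.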
# HCV inhibitor = blocks hepatitis C virus. Huh7.5.1 HCVcc-Cre infection, luciferase reporter, 44 h. 340,000 tested, 3.4% active. Potency, µM (top dose mostly 41.8 µM), hits mostly inhibitors; active = well fitted inhibition curve with a large enough effect; inconclusive = small, poorly fitted or top-dose-only effect, or another doubt; inactive = no such curve, though single readings can be large or run the other way
#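 After 44 h co-culture of compound, cells and HCVcc-Cre (~0.5 moi), substrate is added for 15 min at room temperature and luciferase measured over 15 sec. Cells were seeded at 1,000/well and pre-cultured 4 h.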
# LASV entry inh = inhibitors of Lassa virus binding or cell entry; Lassa virus pseudotype entry inhibition, cell reporter; Potency, µM (highest dose often 37.9 µM), actives largely listed as inhibitors; 300,000 tested, 1.2% active; AID 540256; calls by dose curve; tested in HEK293 cells; also: nearly all actives have a fitted effect of over 50% in size
# MARV entry inh = Marburg virus entry inhibition; Potency, µM (top dose mostly 37.8 µM), hits mostly inhibitors; Marburg virus pseudotyped entry inhibition, cell reporter; 300,000 tested, 1.8% active; calls by dose curve; tested in HEK293 cells
# Numbers stand for hits; n = inactive; u = inconclusive; x = not tested or not shown; ! = not confirmed by another sample; [ ] = another dose, or the depositor's remark.
SMILES,FMDV inh,HCMV antiviral,HCV inhibitor,LASV entry inh,MARV entry inh
CCNC(=O)C1CN(S(=O)(=O)c2ccccc2)CCN1S(=O)(=O)c1ccccc1 (stereo not drawn),n,n,n,n,n
COc1ccccc1NC(=O)CC1Sc2ccc(C(F)(F)F)cc2NC1=O (stereo not drawn),n,n,x,n,x
CCC(=O)Nc1ccc(Cl)c(NC(=O)c2cccc(OC)c2)c1,n,-88,u,n,n
COc1ccc(-c2nc(C)c(CCNC(=O)c3c(F)cccc3F)s2)cc1,n,n,x,n,x
Cc1c(C(=O)N2CCCC2)oc2c1-c1nn(CC(=O)NCCCOC(C)C)cc1CC2,u,u,n,n,x
Cc1nc(S[C@@H]2C=CS(=O)(=O)C2)n[nH]1,x,x,x,x,n
Cc1oc2c(c1C(=O)Nc1ccc(OC(F)(F)F)cc1)C1=NCCN1C=N2,n,n,x,n,x
COc1ccc(C(=O)Nc2cccc3c2CCCC3)cc1,n,n,n,x,x
NC(=O)C1Cc2ccccc2CN1C(=O)c1cc(C2CC2)nn1-c1ccccc1 (stereo not drawn),n,-76.9,u,x,x
CCOC(=O)N1CCN(c2c(N3CCN(C(=O)OCC)CC3)c(=O)c2=O)CC1,n,n,n,x,x
C=CC[C@@H](CC(=O)N(CCO)Cc1ccccc1)C(=O)N[C@H](COC(=O)[C@@H](CC=C)CC(=O)OC(C)(C)C)Cc1c[nH]c2ccccc12,u,n,11µM,x,x
c1ccc(Nc2c(-c3c[nH]c4ccccc34)nc3ccccn23)cc1,n,n,x,n,u
O=C(CCc1ccc(O)cc1)c1c(O)cc(O)cc1O,n,n,n[8.37 µM],u,u
O=C(Nc1ccncc1)C1CCN(S(=O)(=O)c2cccs2)CC1,n,n,n,n,n
CCN(C(=O)C1CCN(S(=O)(=O)c2ccc3c(c2)CCCN3C(C)=O)CC1)c1cccc(C)c1,u,n,x,n,x
CCN(CC)c1ccc(NC(=S)NC(=O)c2cccs2)cc1,n,-100.9,12.6µM,x,x
CC(C)C[C@H](CO)Nc1nc(Nc2cccc(Cl)c2)c2ncn(C(C)C)c2n1,n,n,u,x,x
Cc1cc(C(=O)COc2cccnc2[N+](=O)[O-])c(C)n1-c1ccccc1,n,-98.8,n,4.61µM,u
Cc1ccc(NCC(=O)Nc2ccc(F)c(Cl)c2)cc1S(=O)(=O)N1CCOCC1,u,-61,x,x,x
Cc1nnsc1C(=O)N1CCCC(N2CCN(c3cccc(C(F)(F)F)c3)CC2)C1 (stereo not drawn),n,-61,n,x,x
C=CCN1CC[C@]23CCCCC2[C@H]1Cc1ccc(O)cc13 (stereo partly drawn),x,x,x,n,7.94µM!
c1ccc(-c2noc(-c3ccc4ccccc4c3)n2)nc1,4µM,x,u,0.29µM,1.6µM
O=C1CCN(S(=O)(=O)c2ccccc2)CCN1CCOCc1ccc(C(F)(F)F)cc1,u,n,10µM,x,x
Cc1occc1-c1nc(-c2ccccn2)no1,n,n,u,u,11µM
COc1cc(/C=C/C(=O)CC(=O)/C=C/c2ccc(O)c(OC)c2)ccc1O,u,n,u,18.4µM,u
SMILES,FMDV inh,HCMV antiviral,HCV inhibitor,LASV entry inh,MARV entry inh
COc1ccc(CCNC(=O)COc2cc(O)c3c(c2)OC(C)(C)CC3=O)cc1OC,n,n,3.16µM,x,x
COc1ccc(-n2c(-c3ccc(Br)cc3)c[n+]3c2CCc2ccccc2-3)cc1,u,-100,u,u,12µM
Cc1ccccc1C(=O)N(Cc1cccs1)C1CCS(=O)(=O)C1 (stereo not drawn),n,-84,n,u,n
Cc1cccc(C)c1NC(=O)Cn1cc(S(=O)(=O)Cc2ccc(F)cc2)c2ccccc21,n,n,x,n,x
O=S1(=O)c2ccc(Br)cc2N2CCC[C@H]2CN1Cc1ccccc1,n,n,u,x,x
Cc1nn(C)c(C)c1/C=N/NC(=O)C(C)(C)Oc1ccc(Cl)cc1,n,n,n,n,n
COc1ccc(NS(=O)(=O)c2ccc3c(c2)CCCN3C(C)=O)cc1,n,u,n,u,n
CC1CCc2nc(NC(=O)c3ccc(S(=O)(=O)N4CCCc5ccccc54)cc3)sc2C1 (stereo not drawn),u,-87.0,u,n,u
COc1ccccc1-n1c(-c2ccccc2)c[n+]2c1CCc1ccccc1-2,3.2µM,-100,4µM,2.8µM,u
Cc1cc(-c2nc3cc(F)ccc3s2)ccc1N,n,n,u,2.24µM,7.08µM
CCN(C)C(=O)C1=CN2CCN(Cc3ccccc3C(F)(F)F)C(=O)N=C2O1,x,n,x,x,x
COC(=O)c1[nH]c(C)c(/C(O)=C2\C(=O)C(=O)N(CCN3CCOCC3)[C@H]2c2cccnc2)c1C,x,x,x,x,n
CCOC(=O)c1ccc(NC(=O)c2c(NCc3cc(OC)ccc3OC)sc3c2CCC3)cc1,n,n,x,n,x
CCCc1sc(N/N=C/c2ccccn2)nc1-c1ccc(Br)cc1,n,-98.5,3.16µM,5.17µM,u
Clc1ccccc1/C=C/c1nc(-c2ccccn2)no1,4µM,u,n,u,u
COc1ccc(-c2cc3ccc(O)c(CN4CCC(C)CC4)c3oc2=O)cc1OC,n,n,x,n,x
CCOc1ccccc1NC(=O)CSc1ccc2nnc(CCNS(=O)(=O)c3ccccc3)n2n1,n,n,x,n,x
CN(C)S(=O)(=O)N1CCN(C(=O)c2ccc3c(c2)OCO3)CC1,n,u,n,n,n
COc1cc(/C=N/Nc2ccc(C(=O)O)cc2)ccc1O,u,n,n,u,u
Cc1ccc(NC(=O)c2ccc(N(Cc3ccccc3)S(C)(=O)=O)cc2)cc1,n,n,x,u,x
Cc1ccc(S(=O)(=O)Nc2cc3c(cc2NCc2ccccc2)n(C)c(=O)n3C)c(C)c1,n,n,x,n,n
C[C@H]1N[S+](=O)([O-])c2ccc(Br)cc2O[C@@H]1c1ccccc1,x,x,x,n,x
CC(C)NS(=O)(=O)c1ccc(OCC(=O)NCc2ccccc2)cc1,n,n,n,n,n
COCCCNC(=O)c1cnc2c(-c3ccc(F)cc3)c(C)nn2c1C,n,n,x,n,x
CC1CCc2c(sc3ncnc(NCCN4CCOCC4)c23)C1 (stereo not drawn),n,n,u,x,n
O=C(N/N=C\c1ccc([N+](=O)[O-])o1)C1COc2ccccc2O1 (stereo not drawn),n,-84.2,u,u,u
CCC[C@H]1[C@@H](NC(=O)Nc2cc(Cl)cc(Cl)c2)CC[C@@]23CCCN2C(=O)CCC[C@@H]13,x,n,x,x,x
COc1ccc(C2c3ccc(O)cc3Oc3ncn(Cc4ccco4)c(=N)c32)cc1OC (stereo not drawn),n,u,u,x,x
NS(=O)(=O)c1ccc(CCN2C(=O)/C(=C\c3ccc(Cl)cc3)SC2=S)cc1,n,-101,u,u,u
Cc1ccc(C)c(N2CCN(C(=O)C3CCN(c4nc(-c5ccc(C(C)C)cc5)no4)CC3)CC2)c1,u,-63.2,x,u,x

# High-throughput results as filed in PubChem.
